FBW7 act – human FBW7 E3 ligase activation, primary screen. normalized activity (activation), % at 26.1 µM. 650,000 tested, 0.13% active. AlphaScreen FBW7–phospho-cyclin E peptide binding, activator screen. AID 1259310; in the data active = normalized activity above about 1.9%;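 note: purified mutant Fbw7 with reduced substrate affinity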
GPR151 ag – activates the human receptor GPR151 | AID 1508602 | PathHunter beta-arrestin GPR151 cells, luminescence | 650,000 tested, 1% active | Q8TDV0 | activation, % at 11.2 µM; in the data active = activation above about 4.9%
Target sequence (Q8TDV0 whole entry, looked up): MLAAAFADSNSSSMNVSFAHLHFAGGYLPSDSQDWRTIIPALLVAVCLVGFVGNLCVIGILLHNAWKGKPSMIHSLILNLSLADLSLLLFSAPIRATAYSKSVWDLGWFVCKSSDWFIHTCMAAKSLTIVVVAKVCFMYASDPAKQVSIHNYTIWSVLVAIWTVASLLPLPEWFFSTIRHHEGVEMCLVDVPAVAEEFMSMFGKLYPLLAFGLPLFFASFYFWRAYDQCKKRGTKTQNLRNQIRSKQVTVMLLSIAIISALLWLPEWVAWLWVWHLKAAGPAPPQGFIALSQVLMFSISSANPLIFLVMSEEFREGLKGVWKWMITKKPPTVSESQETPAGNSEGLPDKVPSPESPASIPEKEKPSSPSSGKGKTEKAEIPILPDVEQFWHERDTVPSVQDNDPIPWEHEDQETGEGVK
MITF inh – human MITF inhibition, primary screen; 650,000 tested, 0.91% active; O75030; AlphaScreen MITF homodimerization, bead proximity signal; inhibition, % at 2.6 µM; AID 1259374; in the data active = inhibition above about 50%
TEAD-YAP inh – TEAD-YAP interaction inhibition. HEK-TIYL cells, TEAD-Gal4/YAP UAS-luciferase luminescence. inhibition, % at 9.12 µM. 640,000 tested, 1.4% active; in the data active = inhibition above about 32%
Hits are given with their value; . = inactive. In the library only some 3.5% were active in any assay of this set; here they are far more common.

SMILES	FBW7 act	GPR151 ag	MITF inh	TEAD-YAP inh
NC(=O)c1c(NC(=O)c2ccccc2Cl)sc2c1CCCC2	.	.	.	.
NS(=O)(=O)c1ccc2c(c1)C1C=CCC1C(c1ccc(F)cc1)N2 (stereo not given)	.	.	.	.
COc1ccc(C(=O)/C=C/Nc2cccc(O)c2)cc1	.	.	.	87.0
CCOc1ccc(S(=O)(=O)NCc2ccco2)c(C)c1C	.	.	.	.
Cc1ccc(N(CCC(N)=O)C(=O)CCl)cc1	.	.	.	76.0
OC[C@@H]1CCCN1c1ccnc2c(-c3ccc4ccccc4c3)cnn12	.	.	.	60
O=C(Nc1cnc2ccccc2c1)c1ccccc1Cl	.	.	.	77.6
COc1cccc(C2C=C(c3ccc(C)cc3)Nc3ncnn32)c1 (stereo not given)	.	.	.	54
Cc1ccc(NC2=CC(=O)CC(c3ccccc3)C2)cc1 (stereo not given)	.	.	.	43
COc1ccc(C2=NS(=O)(=O)N(C)C(C(=O)Nc3ccc(F)cc3F)=C2)cc1OC	.	.	.	.
COc1ccc(CC(=O)Nc2cc(Nc3ccccc3C(=O)NC[C@H](O)C(=O)N(C)C)ccn2)cc1	.	.	.	.
c1ccc(CNc2nc(Nc3cccnc3)nc3c2ncn3-c2ccsc2)cc1	.	.	.	.
O=C(Oc1cccc(NC(=O)c2ccccc2Cl)c1)c1cccc(S(=O)(=O)N2CCCCC2)c1	.	.	.	54.1
COc1cccc(NS(=O)(=O)c2ccc(Oc3ccccc3OC)cc2)c1	.	.	.	.
CSCc1ccc(C(=O)NC2CCCCCC2)cc1	.	.	.	47
COc1ccc(CC(=O)Nc2cccc(-c3ccc(N4CCOCC4)nn3)c2)cc1OC	.	.	.	34
CC(=O)Nc1cccc(-c2cc(=O)c3ccccc3o2)c1O	.	.	.	.
Nc1ccc(N2CCCCC2)cc1N1CCCCC1	.	.	.	72
Cc1csc(SCC(=O)c2cc(C)n(Cc3cccs3)c2C)n1	.	.	.	59
COC(=O)c1ccccc1NC(=O)NNC(=O)c1csc(C)c1-c1ccc(C)cc1	.	.	.	32.5
CCC(=O)NC(c1cccc([N+](=O)[O-])c1)c1ccc2cccnc2c1O (stereo not given)	.	.	.	.
Cc1ccc(C(C)C)c(OCCOCCN2CCNCC2)c1	.	.	.	.
O=C1[C@@H]2C[C@@H](O)CN2C(=O)[C@H]2CN(Cc3ccccc3)CCN12	.	.	.	.
Cc1ccc(NC(=O)c2sc3nc(N)c(C#N)cc3c2N)cc1F	22	.	.	.
COCCn1nnnc1CN(Cc1ccccc1)Cc1cc2cc(OC)ccc2[nH]c1=O	.	.	.	.
SMILES	FBW7 act	GPR151 ag	MITF inh	TEAD-YAP inh
C=CCNCCC1CCC(=O)N1Cc1cccc(C)c1 (stereo not given)	.	.	.	.
O=[N+]([O-])c1cnc(Nc2ccc(S(=O)(=O)Nc3nccs3)cc2)c([N+](=O)[O-])c1	.	.	.	.
Cc1cc2c(N3CCN(Cc4ccc5c(c4)OCO5)CC3)ncnc2s1	.	.	.	45
CCCNC(=O)c1cnc(Nc2nccc3ccccc23)s1	.	.	.	.
COc1ccc(N2CCN(Cc3cccs3)CC2)cc1	.	.	55	.
Cc1n[nH]c(C)c1CCc1nc2c3ccccc3nc(SCC#N)n2n1	.	.	.	.
COc1ccc(-c2cnc3ccc(NCCCO)nn23)cc1OC	.	.	.	36.2
O=C(O)C1CCN(c2ncnc3c2sc2cccc(F)c23)CC1	.	.	.	.
Cc1cc(C(=O)N/N=C\c2ccc(Cl)cc2Cl)c(C)o1	.	.	.	.
O=S(=O)(NCC1CCCO1)c1ccc(NS(=O)(=O)c2ccc(F)cc2)cc1 (stereo not given)	.	.	.	.
O=C(CSc1nc2sc3c(c2c(=O)n1-c1ccccc1)CCC3)NC12CC3CC(CC(C3)C1)C2	.	.	.	.
C=CCN1C(=O)/C(=C\c2cc(C)n(-c3ccccc3F)c2C)C(C(=O)OC)=C1C	.	.	.	35.8
NNC(=O)c1cc(-c2cccnc2)nn1-c1ccccn1	.	.	.	.
CCOC(=O)c1c(NC(=O)c2nn(C)cc2[N+](=O)[O-])sc2c1CCCC2	.	.	.	.
CC(=O)Nc1ccc2oc(-c3ccccc3F)nc2c1	.	.	.	.
COc1ccc(C(=O)C2CCN(S(=O)(=O)c3ccc(F)cc3)CC2)cc1	.	.	.	42
COC(=O)c1sccc1NC(=O)c1csc(C)c1-c1ccccc1	.	.	.	33
CCOC(=O)c1c(N)sc(C(=O)NC2CCCCC2)c1C	.	.	.	70
Cc1ccc(-c2csc(Nc3cccc(O)c3)n2)cc1	.	.	.	74
Cc1cccc(OCC(=O)Nc2sc3c(c2C(N)=O)CCCC3)c1	.	.	.	53.0
COc1cccc(NC(=O)Cn2cc(C(C)=O)c3ccccc32)c1	.	.	.	48
O=C(NCc1ccco1)C1CN(C(=O)c2ccc(F)c(F)c2)C1	.	.	.	.
CC[C@]1(O)CC2CN(CCc3c([nH]c4ccccc34)[C@@](C(=O)OC)(c3cc4c(cc3OC)N(C)[C@H]3[C@@](O)(C(N)=O)[C@H](O)[C@]5(CC)C=CCN6CC[C@]43[C@@H]65)C2)C1 (stereo not given in full)	.	.	.	47
CCOC(=O)N1CCN(C(=O)c2ccc(NCCc3ccc(Cl)cc3)c(S(=O)(=O)Nc3cccc(C(F)(F)F)c3)c2)CC1	.	.	.	.
Cc1cccc(-n2ncc3c(Nc4cccc5ccccc45)ncnc32)c1	.	.	.	32
SMILES	FBW7 act	GPR151 ag	MITF inh	TEAD-YAP inh
CN1CCC(=NNC(=O)C2COc3ccccc3O2)CC1 (stereo not given)	.	.	.	38
CC(C)(C)NCCCOc1ccc(C(C)(C)C)cc1	.	.	.	.
COc1ccc(C(=O)Nn2c(SCC(=O)NCCc3ccc(OC)c(OC)c3)nc3ccccc3c2=O)cc1	.	.	.	78.2
Oc1ccccc1-c1cn2cc(Cl)ccc2n1	.	.	.	.
CCC(C)c1ccc(NC(=O)C2C3C=CC(O3)C2C(=O)O)cc1 (stereo not given)	.	.	.	.
CC(C)(C)CN1CCNC(=O)C1CC(=O)NCc1cn[nH]c1-c1ccc(F)cc1 (stereo not given)	.	.	.	.
CCCCNC(=O)c1c(Cl)nc(Cl)c([N+](=O)[O-])c1Cl	.	.	.	45
COc1cccc(-n2nc(C(=O)NCCc3ccc(OC)c(OC)c3)c3ccccc3c2=O)c1	.	.	.	36
Cc1nc2c(c(=O)[nH]1)CCN(C(=O)c1cc(-c3ccc(C)o3)[nH]n1)C2	.	.	.	.
C=CCn1c(SCC(=O)N2CCN(c3ccccc3)CC2)nnc1-c1ccccc1O	.	.	.	33.3
CCc1nnc(NC(=O)CSc2nnc3c(n2)[nH]c2ccc(F)cc23)s1	.	.	.	.
Cc1cc(NC(=O)CN(C)CCOc2ccccc2)ccc1Br	.	.	.	.
COc1cccc(C2=Nn3c(nnc3-c3cccc(C)c3)SC2)c1	.	.	.	48
CCCc1nnc(NC(=O)NCN2C(=O)C3C4C=CC(C4)C3C2=O)s1 (stereo not given)	.	.	.	.
CCn1c(C)[n+](CC)c2ccc(S(=O)(=O)N3CCCCC3)cc21	.	.	.	.
CCSc1ccsc1C1C(C#N)=C(N)N(c2cccnc2)C2=C1C(=O)CCC2 (stereo not given)	.	.	.	.
Cc1ccn2c(/C(=C3/N=C(c4ccccc4)OC3=O)N(C)C)cnc2c1	.	.	.	34
Cc1ccccc1C(=O)N/N=C/C=C/c1ccccc1	.	.	.	.

Source: PubChem BioAssay
